Screens: PubChem, several laboratories
Mtb bLac sens: beta-lactam sensitization of Mtb H37Rv | inhibition, % at 25 µM | M. tuberculosis H37Rv growth with meropenem, percent inhibition | 0.27% of 330,000 active; call rule not given here;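 also: growth measured after seven days incubation then overnight dye step; 0% = bacteria only wells and 100% = bacteria with antibiotic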
Mtb FBA inh: inhibitors of M. tuberculosis fructose-bisphosphate aldolase. AID 588726. 2.3% of 360,000 active. inhibition, % at 1 µM. purified M. tuberculosis FBA, fluorescence read-out; in the data active = inhibition above about 27%;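 also: 0% = vehicle and 100% = reference inhibitor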
Target sequence (P9WQA3 whole entry, looked up): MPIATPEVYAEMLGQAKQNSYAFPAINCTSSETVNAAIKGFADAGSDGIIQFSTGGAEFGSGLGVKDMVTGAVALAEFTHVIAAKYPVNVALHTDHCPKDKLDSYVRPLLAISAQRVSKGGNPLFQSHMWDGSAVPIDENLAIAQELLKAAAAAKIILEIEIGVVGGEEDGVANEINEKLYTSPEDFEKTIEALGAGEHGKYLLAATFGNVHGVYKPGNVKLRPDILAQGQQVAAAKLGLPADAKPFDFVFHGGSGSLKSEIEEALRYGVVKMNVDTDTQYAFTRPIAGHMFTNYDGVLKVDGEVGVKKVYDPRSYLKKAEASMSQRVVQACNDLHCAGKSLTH
GDH-TPI inh: GDH-TPI coupled enzyme inhibition counter-screen; GDH-TPI coupled enzyme counterscreen, NADH absorbance; inhibition, % at 4.8 µM; 1.2% of 360,000 active; AID 588335;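 also: 0% = DMSO wells and 100% = wells lacking the enzyme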
MazEF act: MazEF (E. coli) toxin RNase activation; P0AE70; FAM/BHQ RNA-DNA oligo cleavage fluorescence, 5 h; activation, % at 20 µM; 0.32% of 350,000 active; AID 504720; in the data active = activation above about 50%
Target sequence (P0AE70 whole entry, looked up): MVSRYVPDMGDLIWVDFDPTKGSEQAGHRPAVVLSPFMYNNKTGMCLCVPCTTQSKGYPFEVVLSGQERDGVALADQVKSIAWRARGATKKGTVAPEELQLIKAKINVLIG
CCHF vOTU inh: blocks the CCHF virus ovarian tumor domain protease | CCHFV vOTU protease, Pep-AMC fluorescence | inhibition, % at 11.5 µM | 0.55% of 370,000 active | AID 651958; also: 0% = vehicle wells with enzyme and 100% = no enzyme wells
Active calls of the source: *; ? = inconclusive; nt = no result shown; + = active, no number. Sampled rows, rich in hits. Any-hit rate of the full collection: about 4%. Rule as the data show it, unless noted: active = inhibition above about 30%; inactive = the rest.

SMILES	Mtb bLac sens	Mtb FBA inh	GDH-TPI inh	MazEF act	CCHF vOTU inh
CCOc1ccc(-c2c(C(=O)N/N=C/c3c[nH]c4ccccc34)nnn2-c2nonc2N)cc1	1	-2	40*	-6	5
COCCCN1C(=O)[C@H](CC(=O)NCCc2ccccc2OC)[C@]2(C(=O)OC)CCCCC=C12	nt	nt	nt	nt	-1
CCCc1cc(=O)oc2cc(OCC(=O)NC(Cc3ccc(Cl)cc3)C(=O)O)ccc12 (stereo not given)	2	18	2	-5	-1
O=C(CN1CCN(Cc2ccccc2)CC1)NCCNc1ccc([N+](=O)[O-])cn1	3	0	23	7	-10
CC(O)c1ccc(Oc2cnccn2)cc1 (stereo not given)	-1	190*	-1	0	-15
COc1ccc(CN2CN3Cc4cc(F)ccc4C3CS2(=O)=O)cc1 (stereo not given)	nt	nt	nt	nt	-8
COc1ncccc1C(=O)N1CCCC(N2CCN(c3cccc(Cl)c3)CC2)C1 (stereo not given)	-10	3	5	-17	-5
CC(=NC1CC1)C1=C(O)c2ccccc2C1=O	-6	0	38*	9	3
CNc1ccc(/C=C(\CCC(=O)O)c2nc3ccccc3s2)cc1[N+](=O)[O-]	6	-8	35*	-36	16
O=S1(=O)c2ccc(N3CCSCC3)cc2Oc2ccccc2CN1Cc1cn(Cc2ccc(C(F)(F)F)cc2)nn1	nt	nt	nt	nt	22
COC(=O)[C@]12C[C@H](CC(=O)N3CCN(C(=O)c4ccco4)CC3)C(=O)N(Cc3ccccc3)C1=C[C@H](C1CCCC1)O[C@@H]2C	nt	nt	nt	nt	4
O=S(=O)(c1ccc(NC(=S)N/N=C/c2cccc(Oc3ccccc3)c2)cc1)N1CCOCC1	-2	2	18	4	-12
N#Cc1c(N)n(CCc2ccc(F)cc2)c2nc3ccccc3nc12	7	151*	-3	11	-176
O=C(COC(=O)C1CCC(=O)N1)Nc1ccccc1Br (stereo not given)	5	1	32*	-8	-12
Cc1ccc(C(=O)Nc2sc3c(c2C(=O)O)CCCC3)o1	11	14	36*	2	11
CCCn1c(C)nc2c(c1=O)c1nc3ccccc3nc1n2-c1ccccc1	nt	5	1	6	7
Cc1cc(C)c2c(n1)nn1c(NCCOCCO)cc(C)nc21	1	+	1	0	-271
O=C(Nc1ncccn1)c1ccc([N+](=O)[O-])o1	1	17	11	91*	-40
CCOc1cc(/C=N/NC(=O)c2c(-c3ccccc3)noc2C)ccc1O	-5	-6	29	4	6
CC1=[N+](C)c2c(ccc3cccnc23)C1(C)C	nt	1	0	-172	31*
CCCCCn1c(=O)[nH]c2cc(C(=O)NCCN3CCOCC3)ccc2c1=O	-15	7	2	8	8
CN(C)c1ccc(C(=O)NC2CCCCN(Cc3cccc(Cl)c3)C2=O)cc1 (stereo not given)	nt	nt	nt	nt	3
C=CCN1C(=O)[C@@H](CC(=O)NCCCN2CCCC2=O)[C@]2(C(=O)OC)CCCCC=C12	nt	nt	nt	nt	-1
COc1nccnc1NS(=O)(=O)c1ccc(N=Cc2c(C)[nH]n(-c3ccc(C)c(C)c3)c2=O)cc1	57	-1	32*	1	-9
CN1c2ccccc2Oc2ccccc21	0	2	5	2	4
SMILES	Mtb bLac sens	Mtb FBA inh	GDH-TPI inh	MazEF act	CCHF vOTU inh
O=C(Nc1cccc(F)c1)c1c(O)c2ccccc2[nH]c1=O	1	1	32*	10	-8
Cc1cccc(N=C/C(C(=O)C(F)(F)F)=C(\O)c2ccco2)c1	1	1	11	4	6
COc1ccc(Nc2nc3ccccc3n2C)cc1	0	2	-4	8	19
CCN(CC)c1ccc(/C=N\NC(N)=O)cc1	7	26	48*	3	-20
O=C1NC(c2ccc3c(c2)OCO3)c2c(-c3ccccc3)n[nH]c21 (stereo not given)	nt	nt	nt	nt	15
O=S1(=O)c2ccc(N3CCN(Cc4ccccc4F)CC3)cc2Oc2ccccc2CN1Cc1cn(Cc2ccc(C(F)(F)F)cc2)nn1	nt	nt	nt	nt	21
CC(C)(C)c1ccc(S(=O)(=O)N2CCC(C(=O)NCC3COCCO3)CC2)cc1 (stereo not given)	nt	nt	nt	nt	-6
Nc1nc(N)c2[nH]c(-c3ccccc3)nc2n1	-7	+	11	-3	-146
Cc1cccc(NC(=O)COC(=O)c2ccc3c(c2)OCO3)c1C	4	1	-1	8	6
O=C(O)c1cccc(-n2cccc2C=C2C(=O)c3ccccc3C2=O)c1	-2	-33	7	-28	6
O=c1c(-c2cc3ccccc3o2)[n+]([O-])c2ccccc2n1OCc1ccccn1	2	-2	1	119*	14
COc1ccc(-c2cc(=Nc3c(C)n(C)n(-c4ccccc4)c3=O)c3ccccc3o2)cc1	4	+	17	2	-351
CCOC(=O)c1[nH]c(C)c(CC(C)C)c1C	2	5	4	-7	nt
COc1ccccc1/C=C/C=N/NC(=O)c1ccc(=O)n(C)c1	6	2	51*	7	15
O=C(CCc1ccccc1)N[C@H]1[C@@H](OC(=O)c2cnccn2)CCC[C@]12C(=O)N(Cc1ccccc1)c1ccccc12	nt	nt	nt	nt	-4
Cc1ccccc1CN1CCCCC(NC(=O)c2ccc(-c3ccccc3)cc2)C1=O (stereo not given)	nt	nt	nt	nt	4
Nc1nnnn1/N=C/c1cc(Cl)ccc1O	2	2	0	-19	6
Cc1ccc(S(=O)(=O)N2CCCC2C(c2ccccc2O)c2cn(C)c3ccccc23)cc1 (stereo not given)	nt	nt	nt	nt	4
CCN1CCN(c2nc3c(C)cccn3c(=O)c2/C=C(\C#N)C(=O)NCCCOC)CC1	-1	143*	-5	8	-81
COc1ccc(-c2cc(=O)c3c(O)cc(OC4OC(COC5OC(C)C(O)C(O)C5O)C(O)C(O)C4O)cc3o2)cc1O (stereo not given)	-2	3	42*	10	0
CC(=O)C1(C(=O)Nc2cc(C)cc(C)c2)CC(c2ccccn2)=NO1 (stereo not given)	nt	nt	nt	nt	12
COc1ccc(NC(=O)Cn2cnc3sc(C)c(S(=O)(=O)N4CCOCC4)c3c2=O)c(OC)c1	-8	-2	2	-2	6
CC(Sc1nnc(-c2cccs2)n1Cc1ccccc1)C(=O)NCc1ccc2c(c1)OCO2 (stereo not given)	-19	1	6	64*	-9
Cc1ccc(NC2=CC(=O)C(=O)c3ccccc32)c(C)c1	27	-2	10	8	2
CNc1c(NS(=O)(=O)c2ccc(C3CCCCC3)cc2)c(=O)oc2ccccc12	-4	6	2	-3	-4
SMILES	Mtb bLac sens	Mtb FBA inh	GDH-TPI inh	MazEF act	CCHF vOTU inh
COc1ccc(-c2ccc(/C=C3/C(=N)N4C(C)=CSC4=NC3=O)o2)c([N+](=O)[O-])c1	?	-12	16	68*	-7
CC(C)(C)OC(=O)n1ccc2ccc(-c3ccc4cc[nH]c4c3)cc21	nt	nt	nt	nt	6
Cc1ccc(C2=N/C(=C\N3CCCCC3)C(=O)O2)cc1	0	-2	62*	0	16
CN1CC[C@@]2(C)c3cc(O)ccc3N(C)C2O1 (stereo not given in full)	8	-2	-6	0	nt
CCOC(=O)c1sc2nc(CC(=O)OC)nc(NCCN3CCOCC3)c2c1C	nt	18	24	7	-3
CCn1c(Cc2cccs2)nnc1SCC(=O)Nc1ccc2c(c1)OCCO2	nt	nt	nt	nt	-4
